# Results as given in PubChem BioAssay (Tox21).
# Inconclusive results are not listed. A number with no mark means an inactive call. Calls follow the shape of the full dose curve.
# Assay: qHTS assay to identify small molecule agonists of the NFkB signaling pathway - cell viability counter screen (AID 1159515); also: nearly all actives have a fitted effect of over 55% in size
# Conditions: NFkB-bla ME-180 viability, CellTiter-Glo luminescence, 5 h; series mostly up to 61 µM; activity, negative = cytotoxic: at the top concentration
# Text: National Center for Advancing Translational Sciences [NCATS]
# NIH Chemical Genomics Center [NCGC]
# U.S. Environmental Protection Agency [EPA]
# National Institutes of Environmental Health Sciences [NIEHS]
# National Toxicology Program [NTP]
# U.S. Food and Drug Administration [FDA]
# Transcription factors and their stimulated target gene expression play pivotal roles across many cellular processes including responses to environmental stimuli. Proper regulation of associated pathways is critical to maintain cell health and function. Constitutive activation of transcription factor pathways has been implicated in tumors as it may block cellular functions such as apoptosis and lead to invasion and metastasis. One important transcription factor that stimulates gene expression in response to cytokines, UV radiation, and other stimuli is nuclear factor-kappa B (NFkB). To measure activation of the NFkB pathway, the CellSensor NFkB-bla ME-180 cell line (Life Technologies, Carlsbad, CA) that stably expresses beta-lactamase reporter gene under the regulation of a NF-kB response element was used. This assay allows measurement of the NFkB pathway activity induced by compounds in a ME-180 cell line. This system quantitates NF-kB activity using a FRET-based assay system where beta-lactamase expression disrupts FRET, allowing for fluorescent measurement of activity. This cell line has been used to screen the Tox21 10K compound library and to identify compounds that induce the NFkB pathway activity. The cytotoxicity of the Tox21 compound library against the NFkB-bla ME-180 cell line was tested in parallel by measuring cell viability using the CellTiter-Glo assay in the same wells.
# Tox21 Assay Protocol Summary:
# NFkB-bla ME-180 cells were dispensed at 2,000 cells/6 uL of assay medium per well into black wall/clear-bottom 1536-well plates using a Multidrop Combi (ThermoFisher Scientific, Waltham, MA) dispenser. After the assay plates were incubated at 37 C and 5% CO2 for an overnight, 23 nL of compounds dissolved in DMSO, positive controls or DMSO only was transferred to the assay plate by a Pintool station (Kalypsys, San Diego, CA). The assay plates were incubated at 37 C and 5% CO2 for 5 hr. One uL of LiveBLAzer B/G FRET substrate (Life Technologies) was added using a Flying Reagent Dispenser (Aurora Discovery, San Diego, CA) and the plates were incubated at room temperature for 1.5 hr. Fluorescence intensity (405 nm excitation, 460 nm and 530 nm emissions) was measured using an Envision plate reader (PerkinElmer, Shelton, CT). For cytotoxicity, 3 ul/well of CellTiter-Glo reagent was added into the assay plates using an FRD. After 30 min incubation at room temperature, the luminescence intensity was measured using a ViewLux plate reader (PerkinElmer).
# % is scaled to controls: 0 for no effect and ±100 for the full control effect.
row,SMILES,"activity, negative = cytotoxic"
1,C/C=C(\C)C#N,-0.182%
2,CCCCC(CC)COC(=O)c1ccccc1O (stereo not given),8.42%
3,CC(C)(c1ccc(O)cc1)c1ccc(O)cc1,-9.76%
4,O=[N+]([O-])c1ccc(F)cc1F,-0.555% [at 78.8 µM]
5,O=C1CCCC(=O)C1,4.01%
6,CCCCNC(=O)NCCCC,0.987%
7,CCC(C)S (stereo not given),6.58% [at 3.12 µM]
8,Cc1[nH]c(=O)c(C#N)cc1-c1ccc2nccn2c1,9.56%
9,CC1(C)CO[C@@H](CC(=O)O)CN1,5.81%
10,CCCN1CCCC[C@H]1C(=O)Nc1c(C)cccc1C,3.68%
11,COC(=O)c1c(Cl)c(Cl)c(C(=O)OC)c(Cl)c1Cl,6.56%
12,N#Cc1ccc(C2CCCc3cncn32)cc1 (stereo not given),6.72% [at 28.5 µM]
13,Cc1ccc(=O)n(-c2ccccc2)c1,7.71%
14,CC(C)(O)C#CC(C)(C)O,2.57% [at 78.8 µM]
15,CCn1ccnc1CC1COc2ccccc2O1 (stereo not given),4.72%
16,CC(C)(O)C(=O)c1ccccc1,-6.75%
17,CCCCCSCCCCC,-0.359%
18,CCCC(=O)O[C@]1(C(=O)CO)CC[C@H]2[C@@H]3CCC4=CC(=O)CC[C@]4(C)[C@H]3[C@@H](O)C[C@@]21C,-3.44%
19,NC(=O)c1cn(Cc2c(F)cccc2F)nn1,2.73%
20,O=C1CCCCCCCCCCCN1,-10.4%

row,SMILES,"activity, negative = cytotoxic"
1,O=C[C@H](O)[C@@H](O)[C@H](O)[C@H](O)CO,3.74%
2,CCSC(=O)N(CC(C)C)CC(C)C,-0.405%
3,CC(=O)Nc1c(I)cc(I)c(C(=O)O)c1I,9.87%
4,Cc1cccc(C)c1NC(=O)C(C)N (stereo not given),5.45%
5,c1cnc(N2CCN(Cc3ccc4c(c3)OCO4)CC2)nc1,4.11%
6,O=c1cc(-c2ccccc2)oc2ccccc12,-1.98%
7,NCCc1cnc[nH]1,1.59%
8,O=C1OC(=O)C2CCCCC12 (stereo not given),-14.9%
9,NC(=O)Nc1ccccc1,-7.02%
10,NS(=O)(=O)c1ccc(C(=O)O)cc1,15.8%
11,Cc1c(O)cccc1O,6.11% [at 78.8 µM]
12,O=C1CCCN1C1CCCCC1,-5.03%
13,COc1ccccc1OCC(O)CN1CCN(CC(=O)Nc2c(C)cccc2C)CC1 (stereo not given),2.35%
14,Cc1ccc(Cl)cc1Cl,4.79%
15,Cc1cnc(NS(=O)(=O)c2ccc(N)cc2)nc1,4.27%
16,COC(=O)c1cc(C(=O)OC)cc(S(=O)(=O)O)c1,1.69%
17,O=c1n(CCO)c(=O)n(CCO)c(=O)n1CCO,5.67% [at 78.8 µM]
18,N=c1nc(N2CCCCC2)cc(N)n1O,-0.485%
19,C[C@H](NC(CCc1ccccc1)C(=O)O)C(=O)N1CCC[C@H]1C(=O)O (stereo not given in full),6.33%
20,OC1CCCCC1c1ccccc1 (stereo not given),-2.64%
